MCF10A rerep – induces DNA re-replication in MCF 10a normal breast cells | MCF 10A DNA re-replication, Hoechst nuclear intensity, 48 h | Potency, µM (series often up to 46.1 µM), actives largely listed as activators | hit rate 2.9% among 350,000 | AID 624296; also: nearly all actives have a fitted effect of over 50% in size
RORg inh – inhibitors of mouse ROR gamma transcriptional activity. P51450. Drosophila S2 Gal4-RORgamma UAS-luciferase reporter, 20 h. Potency, µM (series often up to 53.6 µM), hits mostly inhibitors. hit rate 5.4% among 310,000. AID 2551; also: nearly all actives have a fitted effect of over 60% in size
Target sequence (P51450 whole entry, looked up, the tested form may be a part): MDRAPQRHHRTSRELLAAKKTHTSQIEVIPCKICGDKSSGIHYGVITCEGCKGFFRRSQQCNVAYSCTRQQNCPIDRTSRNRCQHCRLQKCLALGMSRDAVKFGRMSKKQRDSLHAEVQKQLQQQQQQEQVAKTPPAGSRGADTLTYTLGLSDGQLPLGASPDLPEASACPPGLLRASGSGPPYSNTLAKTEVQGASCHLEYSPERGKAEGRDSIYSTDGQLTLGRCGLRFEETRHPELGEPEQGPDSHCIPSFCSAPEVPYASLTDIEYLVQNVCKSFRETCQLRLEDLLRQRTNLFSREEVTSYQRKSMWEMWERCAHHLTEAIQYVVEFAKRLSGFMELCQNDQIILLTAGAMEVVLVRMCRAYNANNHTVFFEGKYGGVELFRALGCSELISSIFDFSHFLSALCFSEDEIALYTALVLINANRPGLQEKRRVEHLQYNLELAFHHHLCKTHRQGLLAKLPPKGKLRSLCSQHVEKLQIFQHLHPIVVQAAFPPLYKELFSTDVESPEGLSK
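Drosophila S2 cells stably expressing Gal4-DBD/mouse RORγ fusion under metallothionein promoter plus UAS-luciferase; compound 1 h, then 700 uM CuSO4 induction for 20 h at ambient temperature; inhibition read as reduced luminescence.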
SW480 rerep – DNA re-replication induction in SW480 cells. SW480 DNA re-replication, Hoechst DNA content imaging, 48 h. Potency, µM (titrated, usually from 46.1 µM), usual class: activators. hit rate 1.8% among 340,000; also: nearly all actives have a fitted effect of over 55% in size
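Image-based DNA-content assay: after two days of treatment, nuclei were labelled with the DNA dye Hoechst and imaged, and hits were compounds raising the count of nuclei showing high fluorescence intensity.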
VP16 counter – Gal4-VP16 reporter inhibition counter-screen. Drosophila S2 Gal4-VP16 UAS-luciferase, luminescence, 20 h. AID 2546. hit rate 3.5% among 310,000. Potency, µM (highest dose often 53.6 µM), actives largely listed as inhibitors;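 also: Gal4-VP16 expression switched on by copper sulfate through the metallothionein promoter; nearly all actives have a fitted effect of over 50% in size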
ELG1 repair inh – inhibitors of ELG1-dependent DNA repair in HEK293T cells; HEK293T ELG1-luciferase reporter, luminescence, 16 h; DNA damage induced by 5-fluorouridine; Potency, µM (highest dose often 46.1 µM), most hits filed as inhibitors; hit rate 2.3% among 330,000; also: nearly all actives have a fitted effect of over 55% in size
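5-Fluorouridine DNA damage + compound/DMSO, 2,000 cells/well, 16 h, 37 °C/5% CO2. ONE-Glo, 30 min RT, luminescence. Readout = decrease in reporter signal.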
ELG1 FLuc counter – luciferase inhibition in cell-free luciferin readout for ELG1 hits | shares compounds with ELG1 repair inh | cell-free firefly luciferase luminescence counter-screen, ViewLux | Potency, µM (highest dose often 46.1 µM), actives largely listed as inhibitors | hit rate 3% among 350 | AID 624247
ELG1 Luc conf – human ELG1 repair inhibition, luciferase-tagged ELG1 confirmation. Potency, µM (top dose mostly 46.1 µM), actives largely listed as inhibitors. shares compounds with ELG1 repair inh. hit rate 68% among 670. HEK293T ELG1-luciferase levels, luminescence; cells co-treated with 5-fluorouridine; also: nearly all actives have a fitted effect of over 55% in size
ELG1-Luc MMS – inhibits ELG1-dependent repair under MMS stimulation in HEK293T cells | shares compounds with ELG1 repair inh | HEK293T luciferase-tagged ELG1 level, MMS stimulated | Potency, µM (titrated, usually from 46.1 µM), usual class: inhibitors | hit rate 53% among 670 | AID 624249; also: nearly all actives have a fitted effect of over 60% in size
ELG1 5-FU – confirmation of ELG1 repair inhibitors: viability with 5FU; shares compounds with ELG1 repair inh; cell viability with 5-FU, ELG1-dependent repair; Potency, µM (top dose mostly 46.1 µM), actives largely listed as cytotoxic; 670 tested, under 10 active; AID 624250;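 also: ELG1-luc HEK293T cells cotreated with 5-fluorouridine at 10 µM final; viability measured 16 h after compound addition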
ELG1 MMS viab – confirmation of ELG1 repair inhibitors: viability with MMS; Potency, µM (highest dose often 46.1 µM), actives largely listed as cytotoxic; Cell viability with MMS, ELG1-dependent DNA repair; shares compounds with ELG1 repair inh; hit rate 33% among 670;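 also: ELG1-luc HEK293T cells co-treated with 10 µM MMS; viability read 16 h after compound addition; nearly all actives have a fitted effect of over 60% in size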
ELG1 unstim viab – counter-screen for ELG1 repair inhibitors: unstimulated cell viability | AID 624252 | hit rate 8% among 900 | shares compounds with ELG1 repair inh | Potency, µM (top dose mostly 45.9 µM), most hits filed as cytotoxic | cell viability counter-screen, unstimulated, luminescence;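 also: compound exposure lasted 16 hours before reading; nearly all actives have a fitted effect of over 55% in size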
FLuc enzyme – firefly luciferase inhibition counter-screen; shares compounds with ELG1 repair inh; purified firefly luciferase, luminescence counter-screen; hit rate 10% among 350; AID 624253; Potency, µM (highest dose often 57.5 µM), usual class: inhibitors
Hits are given with their value; n = inactive; u = inconclusive; x = no result shown; [ ] = dose if it differs, or a comment. The list is not random: actives were taken first. Their share in the collection is about 10%. Calls follow the shape of the dose curve; as a rule, active = well fitted curve in the direction sought with a large enough effect; inconclusive = small, poorly fitted or top-dose-only effect, or another doubt; inactive = no such curve, though single readings can be large; an effect the other way counts as inactive or inconclusive.

SMILES | MCF10A rerep | RORg inh | SW480 rerep | VP16 counter | ELG1 repair inh | ELG1 Luc conf | ELG1-Luc MMS | ELG1 5-FU | ELG1 MMS viab | ELG1 unstim viab | others
Fc1cccc(C2NC(=S)NC3=C2N2CCC3CC2)c1 (configuration not stated) | n | n | n | n | u | x | x | x | x | x
OCCOCCOCCO | n | n[10 µM] | n | n | x | x | x | x | x | x
COc1ccc(COC(=O)N/N=C2/C[C@@H](O)[C@@H](O)[C@@H]3[C@@H]4C(=O)N(C5CCCCC5)C(=O)[C@H]4CC[C@@H]23)cc1 | x | n[10 µM] | x | n[10 µM] | x | x | x | x | x | x
COC(=O)/C=C1/S/C(=N/NC(=O)c2ccccc2OC)NC1=O | n | n | n | n | u | x | x | x | x | x
COc1ccc(C(=O)NNC(=S)NC(=O)/C=C/c2cccs2)cc1 | n | u | u | n | u | x | x | x | x | x
COc1ccc(F)cc1S(=O)(=O)Nc1cc2c3c(c1)CCN3C(=O)CC2 | n | x | n | x | u | x | x | x | x | x
CNC(=O)NC(=O)COC(=O)CCCSc1nc2ccccc2s1 | n | u | n | u | n | x | x | x | x | x
Cc1csc(SCC(=O)Nc2cccc3nsnc23)n1 | n | n | n | u | 2.6µM | 2.8µM | u | n | n | n
O=C(COc1ccc2ccc(=O)oc2c1)N1CCN(C(=O)C2COc3ccccc3O2)CC1 (configuration not stated) | n | n | n | n | 1.5µM | 2.8µM | n | u | n | n
CS(=O)(=O)NCC(c1ccco1)N1CCN(c2ccc(F)cc2)CC1 (configuration not stated) | n | n | n | n | n | x | x | x | x | x
C/C(=N\NC(=O)c1ccccc1O)c1cccc(NC(=O)c2ccccc2)c1 | n | u | n | n | n | x | x | x | x | x
CCCCCCn1c(SCCCC)nc2c1c(=O)[nH]c(=O)n2C | n | n[0.365 µM] | n | x | n | x | x | x | x | x
O=C(/C=C/c1ccccc1)Nc1cc(NC(=O)/C=C/c2ccccc2)cc(C(=O)O)c1 | n | n | n | n | n | x | x | x | x | x
COc1ccc(C(=O)Nc2nc(-c3ccccn3)cs2)cc1S(=O)(=O)N1CCOCC1 | n | x | n | x | 4.1µM | 13µM | 22µM | n | 28µM | u
COc1cccc2c1C(=O)/C(=C\c1ccc(N(C)C)cc1)C2 | x | x | x | x | x | x | x | x | x | u
c1csc(CNc2ncnc3sccc23)c1 | n | x | n | x | x | x | x | x | x | x
CCN(CC)c1ccc(C(=O)O)cc1 | n | n | n | n | n | x | x | x | x | x
O=C(OCCN1C(=O)c2ccccc2C1=O)c1cc(S(=O)(=O)N2CCOCC2)ccc1Cl | n | n | n | n | n | x | x | x | x | x
COc1ccc2ncn(-c3ccccc3)c2c1 | n | n[10 µM] | n | n | 2.31µM | u | u | n | u | n
CCOc1ccc(-n2cc(C(=O)Nc3cccc(OC)c3)c3cc(OC)c(OC)cc3c2=O)cc1 | n | n | n | n | u | 11µM | 25µM | u | n | n | ELG1 FLuc counter=n;FLuc enzyme=n
COc1ccc(OC)c(NC(=O)CSc2ccc3nnc(-c4cccnc4)n3n2)c1 | n | n | n | n | n | x | x | x | x | x
COc1cccc2oc(-c3ccccc3)cc(=O)c12 | x | 11µM | x | u | x | x | x | x | x | u
O=C(COc1ccccc1F)Nc1ccc(-c2nc3ccccc3s2)cc1 | x | x | x | x | x | x | x | x | x | n | ELG1 FLuc counter=n;FLuc enzyme=u
COc1ccc(/C=C(/NC(=O)c2ccco2)C(=O)N2CCCC2=O)cc1 | n | n | n | n | n | x | x | x | x | x
COc1cccc(CNC(=O)C2CCCN(c3nn4c(=O)cc(C)nc4s3)C2)c1 (configuration not stated) | n | n | n | n | u | x | x | x | x | n | ELG1 FLuc counter=n;FLuc enzyme=n
SMILES | MCF10A rerep | RORg inh | SW480 rerep | VP16 counter | ELG1 repair inh | ELG1 Luc conf | ELG1-Luc MMS | ELG1 5-FU | ELG1 MMS viab | ELG1 unstim viab | others
NC(=O)c1nn(Cc2ccccc2)c(=O)c2ccccc12 | n | n | n | n | n | x | x | x | x | x
COc1cc2cnc(-c3ccccc3)c(C(=O)c3ccc(OCc4ccccc4)cc3)c2cc1OC | n | x | n | x | 2.6µM | 10µM | 13µM | u | 11µM | n
COc1ccc(C(=O)NC(=S)Nc2cccnc2)cc1[N+](=O)[O-] | n | u | n | n | n | x | x | x | x | x
CC1CCc2nc(-c3cc4ccc(O)cc4oc3=O)sc2C1 (configuration not stated) | x | x | x | x | x | x | x | x | x | n | ELG1 FLuc counter=n;FLuc enzyme=0.18µM
c1ccc(SCc2cn(C[C@H]3CC[C@@H]([C@@H]4CC[C@H](Cn5cc(CSc6ccccc6)nn5)O4)O3)nn2)cc1 | n | n | n | n | 2.06µM | 28.1µM | 28.1µM | u | n | n
COc1ccccc1N1CCN(C(=O)C(C)NC(=O)c2cccc([N+](=O)[O-])c2)CC1 (configuration not stated) | n | n | n | n | u | x | x | x | x | x
COc1ccc(OC)c(CNC(=O)c2nn(C)c3c2CS(=O)(=O)c2ccccc2-3)c1 | n | n | n | n | 3.3µM | 11µM | n | n | n | u
CCOc1cc2[nH]c(=S)n(CCCN3CCN(C)CC3)c(=O)c2cc1OCC | n | x | n | x | x | x | x | x | x | x
c1ccc2c(-n3ccnc3)nc(-c3ccoc3)nc2c1 | x | n | x | n | x | x | x | x | x | x
Cc1cc(NC(=O)c2cnn3c(C(F)(F)F)cc(-c4ccc(Br)cc4)nc23)no1 | n | n | n | n | 15µM | 5µM | n | u | n | n | ELG1 FLuc counter=n;FLuc enzyme=n
NC(=O)c1ccc(N2CCN(S(=O)(=O)c3cccs3)CC2)c([N+](=O)[O-])c1 | n | x | n | x | 2.3µM | u | 1µM | n | 0.79µM | 13µM
CCOc1ccccc1NC(=O)Nc1cnccn1 | n | n | n | n | n | x | x | x | x | x
COc1ccc(-c2cc(C(F)F)n3ncc(C(=O)N4CCc5ccccc54)c3n2)cc1 | 4.6µM | n | 7.3µM | n | 0.52µM | 4.5µM | u | u | u | n | ELG1 FLuc counter=n;FLuc enzyme=n
